Measurements published in PubChem BioAssay.
Unmarked numbers belong to inactive results. No rule for the calls is given here.

Target: Pantothenate synthetase (Mycobacterium tuberculosis (strain ATCC 25618 / H37Rv)) (UniProt P9WIL5)
Assay: Recombinant Mtb pantothenate synthetase (PanC) inhibitors, coupled enzyme, confirmatory (AID 375);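 also: 0% = full reaction with vehicle and 100% = no enzyme background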
Settings: coupled enzyme assay; at 10 µM, hits give high values

Sequence of Pantothenate synthetase (Mycobacterium tuberculosis (strain ATCC 25618 / H37Rv)) (P9WIL5 whole entry, looked up): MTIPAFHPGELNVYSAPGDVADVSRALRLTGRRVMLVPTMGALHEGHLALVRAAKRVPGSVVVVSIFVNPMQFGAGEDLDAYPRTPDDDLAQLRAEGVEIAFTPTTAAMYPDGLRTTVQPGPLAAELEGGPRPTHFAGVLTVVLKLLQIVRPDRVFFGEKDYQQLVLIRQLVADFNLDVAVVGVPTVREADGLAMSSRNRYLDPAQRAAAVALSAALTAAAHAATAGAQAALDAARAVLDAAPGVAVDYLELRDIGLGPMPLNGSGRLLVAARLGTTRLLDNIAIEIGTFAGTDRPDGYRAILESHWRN

Row | Structure (SMILES) | inhibition [%]
1 | Fc1ccccc1-c1nc(-c2ccccc2)no1 | 5
2 | Cc1nnc(N(C)C(=O)c2cccnc2)s1 | 0
3 | CNc1ccc(C(O)(C(F)(F)F)C(F)(F)F)cc1C(O)(C(F)(F)F)C(F)(F)F | 0
4 | COc1cc(Br)cc(/C=N/c2ncn[nH]2)c1O | 5
5 | COc1ccc(-c2noc(-c3ccccc3C(=O)NCc3ccco3)n2)cc1 | 3
6 | COC(=O)[C@@H](NC(=O)NCc1ccccc1Cl)C(C)C | 0
7 | O=c1c[n+]([O-])c2ccccc2n1OCc1ccccn1 | 4
8 | O=C1c2ccccc2C(=O)N1CCC(=O)N1CCc2ccccc21 | 0
9 | COC(=O)c1ccccc1S(=O)(=O)N(CCCN1CCOCC1)Cc1cccs1 | 0
10 | CCCc1n[nH]c2c1/C(=N/O)CC(c1ccccc1)C2 (stereo unspecified) | 8
11 | Cc1cc(Cl)c(S(=O)(=O)Nc2ccc3c(c2)OCCO3)cc1OCC(N)=O | 0
12 | O=C(CCN1CCc2ccccc2C1)Nc1ccc2c(c1)OCO2 | 0
13 | COc1ccc(OC)c(N(CC(=O)Nc2cccnc2)S(=O)(=O)c2ccc(OC)c(OC)c2)c1 | 0
14 | COc1ccc(N2C(=O)CC(N3CCCC4CCCCC43)C2=O)cc1 (stereo unspecified) | 0
15 | O=C(Nc1ccc(CN2CCCCC2)cc1)c1ccc2c(c1)OCO2 | 3
16 | CCS(=O)(=O)N1CCC(C(=O)NC2CCCCC2)CC1 | 0
17 | CCOC(=O)CC(=O)CSc1[nH]c(=O)cc(C)c1C#N | 8
18 | Cc1cccc(C)c1OCC(=O)Nc1cccc(NC(=O)c2ccco2)c1 | 12
19 | O=C(Cn1nc(-c2ccc(Cl)cc2)ccc1=O)NCCCN1CCN(Cc2ccccc2)CC1 | 2
20 | O=C1c2ccccc2C(Nc2ccc(-c3nc4ccccc4[nH]3)cc2)N1Cc1ccco1 (stereo unspecified) | 5
21 | O=C(Nc1ccc(S(=O)(=O)NC2CCCC2)cc1)c1cnccn1 | 0
22 | CC(C)[C@H](NC(=O)NC1CCCC1)C(=O)O | 0
23 | NC(Cc1ccc(Oc2ccc(O)cc2)cc1)C(=O)O (stereo unspecified) | 0
24 | O=C(Nc1nncs1)c1ccccc1NS(=O)(=O)c1cccs1 | 0
25 | Cc1ccc(N2CCN(C(=O)c3ccccc3)CC2)c(C)c1 | 1
26 | CC(C)Sc1nc2c(c(=O)n1-c1ccc(F)cc1)SCC2 | 1

Row | Structure (SMILES) | inhibition [%]
27 | c1ccc(-c2cnc(CSc3ncnc4sccc34)o2)cc1 | 0
28 | COc1cccc(NC(=O)N[C@@H](Cc2ccccc2)C(=O)O)c1 | 0
29 | Cc1ccc(NC(=O)CC2Nc3ccccc3NC2=O)cc1Cl (stereo unspecified) | 0
30 | CCOC(=O)c1c(C)[nH]c(C=Nc2ccccc2)c1O | 0
31 | CC1CCN(S(=O)(=O)c2ccc(Br)s2)CC1 | 0
32 | COc1ccc(CNc2oc(COc3ccccc3Cl)nc2C#N)cc1 | 0
33 | CCOC(=O)Nc1ccc2c(c1)N(C(=O)CN(CC)CC)c1ccccc1C=C2 | 0
34 | COC(=O)c1ccccc1NC(=O)Nc1cc(C)cc(C)n1 | 2
35 | O=C(c1cnc2n(c1=O)CCS2)N1CCc2ccccc21 | 2
36 | O=C(O)c1cccc(NC(=O)C2C3C=CC(C3)C2C(=O)OCC(F)(F)C(F)F)c1 (stereo unspecified) | 5
37 | CCCNS(=O)(=O)c1ccc(OCC(=O)Nc2ccccc2F)cc1 | 0
38 | CC(C)CCN1CC(C(=O)NCc2ccccc2)CC1=O (stereo unspecified) | 0
39 | CCNC(=O)N(C)c1nncnc1C(=O)NC | 0
40 | C1=Nc2c(NCc3ccccc3)ncnc2Oc2ccccc21 | 0
41 | COc1ccc(C2c3c(-c4ccccc4O)n[nH]c3C(=O)N2CCc2ccc(OC)c(OC)c2)cc1 (stereo unspecified) | 0
42 | COC(=O)c1ccc(-c2sc3nc(N4CCOCC4)c4c(c3c2N)CCCC4)o1 | 0
43 | COc1ccc(N2CCN(c3ncnc4c3cnn4-c3ccc(C)cc3C)CC2)cc1 | 8
44 | CC1(C)Cc2noc(N)c2C(C)(C)N1OC(=O)c1ccccc1 | 0
45 | COC(=O)c1[nH]c2ccc(C)cc2c1NC(=O)CN1CCC(C)CC1 | 0
46 | CC(C)OC(=O)CSc1nnc(-c2ccco2)n1N | 0
47 | O=C(Nc1nnc(C2CCCCC2)s1)c1cccs1 | 8
48 | COc1cccc(-c2nnc(NC(=O)Cc3cccs3)s2)c1 | 0
49 | CCCn1c2ccccc2c2nnc(SCC(=O)OCC)nc21 | 6
50 | CCc1c(C(=O)Nc2ncn(Cc3cccc(C)c3)n2)csc1C | 4
51 | Cc1nc2ccccc2c(=O)n1NC(=O)Nc1ccccc1 | 0
52 | CCn1cc(/C=C(/C#N)S(=O)(=O)c2ccccc2)cn1 | 2

Row | Structure (SMILES) | inhibition [%]
53 | Cc1nc(CNS(=O)(=O)c2cc(C)c(C)cc2C)cs1 | 1
54 | COCCOC(=O)C1=C(N)OC2=C(C(=O)CC(C)(C)C2)C1c1cccnc1 (stereo unspecified) | 0
55 | COc1ccc(-c2nc(C)sc2CC(=O)O)cc1 | 4
56 | O=C(CCn1c(=O)oc2ccccc21)N1CCCCCC1 | 0
57 | CN1CC=C2C(C#N)=C(N)C(C#N)(C#N)C(Cc3ccccc3)C2C1 (stereo unspecified) | 0
58 | COc1ccc(N2CCN(C(=O)CSc3ccccc3)CC2)cc1 | 6
59 | O=C(O)c1[nH]nc2c1COc1ccccc1-2 | 6
60 | COc1cccc(NC(=O)c2nnn(Cc3ccc(Br)cc3F)c2N)c1 | 7
61 | O=C(C1CC1)N1CCc2cc(S(=O)(=O)N(CCO)Cc3ccccc3)ccc21 | 0
62 | O=C(Nc1cccc2ccccc12)c1ccc(Br)o1 | 0
63 | COC(=O)C1=CN(C(C)C)C=C(C(=O)OC)C1c1cc2c(cc1Br)OCO2 | 0
64 | CCCCSc1nc2c(cnn2-c2ccc(Cl)cc2)c(=O)[nH]1 | 0
65 | CCCN1Cc2cccc(C(=O)NCc3cccs3)c2C1=O | 0
66 | CCC1Oc2ccc(C)cc2N(CC(=O)NCCCN2CCCCC2CC)C1=O (stereo unspecified) | 4
67 | Nc1nc(F)nc2c1ncn2[C@@H]1O[C@H](CO)[C@@H](O)[C@@H]1O | 0
68 | CC(=O)c1cc2c(cc1NC(=O)CN1CCN(C(=O)c3ccco3)CC1)OCO2 | 4
69 | Cn1c(=O)c(=O)n(C)c2cc(S(=O)(=O)N3CCN(c4cccc(C(F)(F)F)c4)CC3)ccc21 | 9
70 | COc1ccc(N2CC(C(=O)Nc3ccc(F)cc3F)CC2=O)cc1 (stereo unspecified) | 1
71 | CCOC(=O)c1c(N)c(C#N)nn1-c1ccccc1C(=O)OC | 0
72 | CCOC(=O)c1csc(NC(=O)C2CCCCC2)n1 | 2
73 | O=C(COc1ccccc1Cl)OCC(=O)N1CCN(S(=O)(=O)c2ccccc2)CC1 | 8
74 | CCOC(=O)C1CCN(c2nc3ccccc3nc2C(C#N)C(=O)OC(C)C)CC1 (stereo unspecified) | 0
75 | CC1(C)OC(=O)C(=CNC(CCC(N)=O)C(=O)O)C(=O)O1 (stereo unspecified) | 3
76 | CCc1nccn1S(=O)(=O)c1ccc2ccc(C)cc2c1 | 3
77 | O=C(CN(c1ccc(F)cc1)S(=O)(=O)c1ccc2c(c1)OCCO2)NCC1CCCO1 (stereo unspecified) | 0
78 | COc1ccc(-c2[nH]nc3c2C(c2ccccc2OC(=O)N2CCOCC2)C(C#N)=C(N)O3)cc1 (stereo unspecified) | 5

Row | Structure (SMILES) | inhibition [%]
79 | Cc1ccccc1CS(=O)(=O)Cc1ccc(C(=O)NCCCN2CCOCC2)o1 | 0
80 | Cc1cccc(NC(=O)CC2CCC2)c1 | 0
81 | C=CCn1c(COc2cccc(C)c2)nnc1SCC(=O)NC(=O)NCc1ccco1 | 0
82 | CCOC(=O)C1CCN(C(=O)CN(Cc2ccccc2)S(C)(=O)=O)CC1 | 1
83 | Cc1cnc(NC(=O)C2=C(O)c3ccccc3S(=O)(=O)N2C)s1 | 0
84 | O=C(NCCCN1CCCC1=O)c1cccnc1 | 4
85 | Cc1ccc(N2C(N)=NC(N)=NC23CCCC3)c(C)c1 | 3
86 | Cc1ccc(S(=O)(=O)Cc2ccc(C(=O)N3CCN(Cc4ccccc4)CC3)o2)cc1 | 3
87 | CCOC(=O)Cc1c(C)c2c(O)cc(O)cc2oc1=O | 8
88 | N#CC1=C(SCc2ccccc2)NC(=O)C(C#N)C12CCCC2 (stereo unspecified) | 2
89 | O=C(CCN1CCOCC1)Nc1ccc2c(c1)CCC2 | 4
90 | Cc1cc(N2CCC3(CC2)OCCO3)n2nc(C)c(-c3ccc(Cl)cc3)c2n1 | 8
91 | COc1cc2c(cc1NC(=O)COC(=O)Cn1cnc3ccccc31)oc1ccccc12 | 0
92 | COc1ccc(CSCCN)cc1Cl | 0
93 | COC(=O)c1cnc2c(C(F)(F)F)cccc2c1OC | 2
94 | CC(=O)O[C@H]1C(=O)[C@]2(C)[C@H]([C@H](OC(=O)c3ccccc3)[C@]3(O)C[C@H](OC(=O)[C@H](O)[C@@H](NC(=O)c4ccccc4)c4ccccc4)C(C)=C1C3(C)C)[C@]1(OC(C)=O)CO[C@@H]1C[C@@H]2O | 9
95 | CCOC(=O)c1cnc(-n2nc(C)cc2C)nc1N1CC(C)OC(C)C1 (stereo unspecified) | 0
96 | Cc1cnc(NC(=O)CSc2nnc(COc3c(C)cccc3C)o2)s1 | 8
97 | COc1ccc(C(=O)Nc2ccc(S(=O)(=O)Nc3nccnc3OC)cc2)cc1OC | 0
98 | CN(C)S(=O)(=O)NC(c1ccccc1)c1ccccc1 | 4
99 | Cn1c(=O)c2c(nc(SCCOc3ccc4ccc(=O)oc4c3)n2C)n(C)c1=O | 0
100 | CC(Cc1ccc(O)c(O)c1)C(C)Cc1ccc(O)c(O)c1 (stereo unspecified) | 0
101 | c1c2c(cc3sc(N4CCCCC4)nc13)OCCO2 | 4
